Results on six compounds are retold here after PubChem BioAssay.

Broadly, the remaining activity is the signal under treatment as a percentage of the control signal.

The subject of experiment [1] is Aerobactin synthetase IucA (Klebsiella pneumoniae). The experiment is described as follows: IucA aerobactin synthetase inhibitors, biochemical, Tocris library, absorbance (AID 1345561; call rule not given here;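 further: 100% = enzyme without compound and 0% = no enzyme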). Particulars: purified IucA enzyme assay, absorbance (OD) read-out; stronger effect = lower value;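 tested at 8 µM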.
Experiment [2] in a line: growth inhibition of DIPG glioma cells, dose response, cell-based, SU-DIPG-XVII, MIPE5.0, CellTiter-Glo, qHTS (AID 1347060). Particulars: SU-DIPG-XVII viability, CellTiter-Glo ATP luminescence. On the technique in general: ATP-based viability assays read luminescence as a measure of living cells.
Experiment [3] is described as follows: growth inhibition of DIPG glioma cells, dose response, cell-based, SU-DIPG-XIII, MIPE4.0, CellTiter-Glo, qHTS (AID 1347061; cut-off not given, nearly all actives have AC50 up to about 37 µM;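 further: cells exposed to compound for 48 hours before readout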). Particulars: SU-DIPG-XIII viability, CellTiter-Glo ATP luminescence.
The nature of experiment [4]: growth inhibition of DIPG glioma cells, dose response, cell-based, JHH-DIPG-1, MIPE4.0, CellTiter-Glo, qHTS (AID 1347062; cut-off not given, nearly all actives have AC50 up to about 27 µM). To be noted: JHH-DIPG-1 viability, CellTiter-Glo ATP luminescence.
Experiment [5] is described as follows: growth inhibition of DIPG glioma cells, dose response, cell-based, SU-DIPG-IV, MIPE4.0, CellTiter-Glo, qHTS (AID 1347063; cut-off not given, nearly all actives have AC50 up to about 30 µM;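 further: compound exposure lasted 48 hours before the viability readout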). To be noted: SU-DIPG-IV viability, CellTiter-Glo ATP luminescence.
The nature of experiment [6]: growth inhibition of DIPG glioma cells, dose response, cell-based, SU-DIPG-XIII, MIPE5.0, CellTiter-Glo, qHTS (AID 1347064; cut-off not given, nearly all actives have AC50 up to about 23 µM). To be noted: SU-DIPG-XIII viability, CellTiter-Glo ATP luminescence.
Experiment [7] can be described thus: SU-DIPG-VI glioma cell viability, MIPE4.0 library, CellTiter-Glo luminescence, qHTS (AID 1347066; cut-off not given, nearly all actives have AC50 up to about 30 µM;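 further: cells exposed to compound for 48 hours before readout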). To be noted: CellTiter-Glo ATP luminescence.
A short description of experiment [8]: JHH-DIPG-1 glioma cell viability, MIPE5.0 library, CellTiter-Glo luminescence, qHTS (AID 1347067).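 Further: cells exposed to compound for 48 hours before readout.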 Particulars: JHH-DIPG-1 glioma viability, CellTiter-Glo ATP luminescence.
Experiment [9] in a line: SU-DIPG-XXV glioma cell viability, MIPE5.0 library, qHTS (AID 1347068; cut-off not given, nearly all actives have IC50 up to about 30 µM). (In general: In qHTS, concentration-response curves come from the screen itself.)
A short description of experiment [10]: viability loss in pontine glioma line – cell-based, SU-DIPG-XXV, MIPE5.0, CellTiter-Glo, qHTS, dose response (AID 1347065).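 Further: cells exposed to compound for 48 hours before ATP readout.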 Particulars: CellTiter-Glo ATP luminescence.
Experiment [11] is described as follows: protection of motor neurons from glutamate death, cell-based, TUNEL DNA degradation staining, MNGlu (AID 1594; call rule not given here). To be noted: glutamate-induced death, at 1 µM, stronger effect = higher value.
A short description of experiment [12]: inhibitors of Cryptococcus chitosan production, flow cytometry, Cibacron Brilliant Red staining (AID 1347148; call rule not given here;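 further: compound exposure lasted three days at 37 degrees C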). Particulars: Cryptococcus neoformans chitosan, stronger effect = lower value; at 10 µM unless noted.

Molecules are shown by their SMILES. Values without a mark were called inactive. Inconclusive results are not listed. Calls of active or inactive are those of the source. Unless noted, cut-off not given; nearly all actives show AC50 up to about 26 µM.

In the case of `NC(N)=NC(N)=Nc1ccccc1`, the remaining activity in [1] was 119%.
Consider `O=c1c(O)c(-c2ccc(O)cc2O)oc2cc(O)cc(O)c12`, for which the compound was called inactive in experiment [2], in [3], in experiment [4], in experiment [5], in experiment [6] and in experiment [7]. Also, the outcome in [8] and in experiment [9] was inactive.
Turning to `O=C1C[C@@H](c2ccc(O)cc2)Oc2cc(O)cc(O)c21`, the compound was classed as inactive in experiment [2], in experiment [3], in experiment [4], in [5], in [10] and in experiment [7]. In addition, the compound was classed as inactive in experiment [8] and in experiment [9].
Consider `NC(N)=NCCCCN=C(N)N`, for which the protection in experiment [11] was 45% (active).
Still for that read-out and setting: as for `CN1CCc2c(c3ccccc3n2Cc2ccccc2)C1`, the figure is 49% (active).
On to `CC(C)Cn1c(=O)n(C)c(=O)c2[nH]cnc21`, for which, in experiment [12], the fold fluorescence was 4.08 [at 225 µM].
